PubChem BioAssay (NCI)
The panel holds about 79,000 compounds, 15% with a hit somewhere; the sample as a whole holds those more often. Calls of active or inactive are those of the source. No stated cut-off is given here; in the data, active means growth inhibition above about 70%; inactive means the rest.

Legend:
[1] = NCI Yeast Anticancer Drug Screen. Data for the rad52 strain (AID 147);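 further: 0% = growth of vehicle-treated control cultures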; conditions: S. cerevisiae rad52 mutant growth inhibition, stronger effect = higher value
How it was run: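 Inhibition of yeast growth, referenced to vehicle controls, was the measured output for a strain with defective DNA damage repair.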

[2] = NCI Yeast Anticancer Drug Screen. Data for the wt1 strain (AID 149);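 further: 0% = growth of vehicle-treated wt1 cultures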; conditions: S. cerevisiae wt1 strain (SPY 50644) growth inhibition, stronger effect = higher value
How it was run: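 The wt1 strain was treated with compounds, and growth was compared with vehicle-treated cultures to give inhibition.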

[3] = NCI Yeast Anticancer Drug Screen. Data for the rad50EPP+ strain (AID 151);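 further: 0% = growth of vehicle-treated control cultures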; conditions: S. cerevisiae rad50 mutant strain, stronger effect = higher value
How it was run: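 Genetically defined yeast (rad50EPP+, DNA damage repair alteration) is grown with compound, and inhibition of growth is expressed relative to vehicle-treated controls.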

[4] = NCI Yeast Anticancer Drug Screen. Data for the rad50 strain (AID 155);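 further: 0% = growth of vehicle-only cultures of the same strain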; conditions: S. cerevisiae rad50 strain growth inhibition, stronger effect = higher value
How it was run: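 Cells are treated with compound, grown, and their growth is then scored against vehicle-only cultures of the same repair-deficient yeast strain.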

[5] = NCI Yeast Anticancer Drug Screen. Data for the mec2-1 strain (AID 157); conditions: S. cerevisiae mec2-1 strain, stronger effect = higher value
How it was run: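 Each compound was tested on mec2-1 yeast, a strain altered in DNA damage repair or cell cycle control. Growth inhibition is reported relative to vehicle.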

[6] = NCI Yeast Anticancer Drug Screen. Data for the rad14 strain (AID 159);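 further: 0% = growth of vehicle-treated control cultures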; conditions: S. cerevisiae rad14 strain growth inhibition, stronger effect = higher value
How it was run: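 Readout: yeast growth inhibition, referenced to vehicle-only cultures. Strain bears a defined alteration in DNA damage repair.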

[7] = NCI Yeast Anticancer Drug Screen. Data for the sgs1 mgt1 strain (AID 161);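 further: 0% = growth of cultures given vehicle only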; conditions: S. cerevisiae sgs1 mgt1 strain, stronger effect = higher value
How it was run: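 Inhibition of yeast growth, normalised to vehicle-treated controls, is reported for a strain bearing genetic alterations in DNA damage repair.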

[8] = NCI Yeast Anticancer Drug Screen. Data for the CLN2oe strain (AID 163);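 further: 0% = growth of vehicle-only control cultures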; conditions: S. cerevisiae CLN2oe strain, stronger effect = higher value
How it was run: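 First, the altered yeast strain was treated with each compound; second, its growth was measured; finally, inhibition was derived by comparison with vehicle controls.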

[9] = NCI Yeast Anticancer Drug Screen. Data for the cln2 rad14 strain (AID 165);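 further: 0% = growth equal to vehicle treated cultures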; conditions: S. cerevisiae cln2 rad14 strain, stronger effect = higher value
How it was run: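 Test compounds were added to cln2 rad14 yeast cultures; inhibition of growth was then determined by comparison with vehicle treatment.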

[10] = NCI Yeast Anticancer Drug Screen. Data for the bub3 strain (AID 167); conditions: S. cerevisiae bub3 mutant strain, stronger effect = higher value
How it was run: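 Part of a panel of yeast mutants defective in DNA damage repair or cell cycle regulation. Each strain is grown with compound, and inhibition is calculated relative to solvent-treated cultures.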

[11] = NCI Yeast Anticancer Drug Screen. Data for the wt2 strain (AID 169);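 further: 0% = growth of vehicle-treated yeast cultures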; conditions: S. cerevisiae wt2 strain growth inhibition, stronger effect = higher value
How it was run: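 The panel's yeast strains carry defined changes in DNA repair or cell cycle genes. Each strain is grown with compound, and growth loss is scored relative to vehicle.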

[12] = NCI Yeast Anticancer Drug Screen. Data for the mlh1 strain (AID 171);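 further: 0% = growth of vehicle-treated control cultures of the same strain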; conditions: S. cerevisiae mlh1 strain growth inhibition, stronger effect = higher value
How it was run: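 Inhibition values reflect reduced yeast growth in the presence of compound, referenced to vehicle controls, using a strain chosen for its alteration in DNA repair or cell cycle control.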

[13] = NCI Yeast Anticancer Drug Screen. Data for the sgs1 strain (AID 173);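 further: 0% = growth of vehicle-only control cultures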; conditions: S. cerevisiae sgs1 mutant, stronger effect = higher value
How it was run: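 Vehicle-treated cultures served as reference for growth inhibition of a yeast strain altered in DNA damage repair or cell cycle control after compound exposure.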

[14] = NCI Yeast Anticancer Drug Screen. Data for the mlh1 rad18 strain (AID 175); conditions: S. cerevisiae mlh1 rad18 strain growth inhibition, stronger effect = higher value
How it was run: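 Inhibition values reflect reduced growth of mutant yeast versus vehicle-treated controls following compound exposure; the mutations affect DNA damage repair.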

[15] = NCI Yeast Anticancer Drug Screen. Data for the rad18 strain (AID 177); conditions: S. cerevisiae rad18 mutant growth inhibition, stronger effect = higher value
How it was run: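 Steps: expose repair-mutant yeast to compound; measure growth; express as inhibition relative to vehicle control.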

[16] = at 5.0 µM (retest, dose inferred, filed as 0.5)
[17] = at 50.0 µM (retest, dose inferred, filed as 5.0)

Measured: growth inhibition

O=S(=O)(N/N=C/c1cccc(Cl)c1)c1ccccc1
active: [1]; at 33.0 µM 88% | [1]; at 100.0 µM 99% | [2]; at 100.0 µM 99% | [4]; at 33.0 µM 87% | [4]; [17] 92% | [4]; at 50.0 µM 89.9% | [4]; at 100.0 µM 98% | [5]; at 100.0 µM 91% | [6]; at 33.0 µM 73% | [6]; at 100.0 µM 99% | [7]; [17] 86% | [8]; at 33.0 µM 84% | [8]; at 100.0 µM 82% | [9]; [17] 89% | [10]; at 33.0 µM 79% | [10]; [17] 88% | [10]; at 100.0 µM 98% | [11]; at 33.0 µM 86% | [11]; at 100.0 µM 99% | [12]; at 33.0 µM 83% | [12]; at 100.0 µM 99% | [13]; at 33.0 µM 77% | [13]; at 100.0 µM 99% | [14]; [17] 95% | [14]; at 50.0 µM 96.8% | [15]; at 33.0 µM 86% | [15]; at 100.0 µM 99%
inactive: [1]; at 1.2 µM -4% | [1]; at 3.7 µM -3% | [1]; at 11.0 µM 8% | [2]; at 1.2 µM 0% | [2]; at 3.7 µM 4% | [2]; at 11.0 µM 3% | [2]; at 33.0 µM 65% | [3]; at 1.2 µM 4% | [3]; at 3.7 µM 8% | [3]; at 11.0 µM 18% | [3]; at 33.0 µM 18% | [3]; at 100.0 µM 25% | [4]; at 1.2 µM -1% | [4]; at 3.7 µM -1% | [4]; [16] -14% | [4]; at 11.0 µM 7% | [5]; at 1.2 µM -3% | [5]; at 3.7 µM 4% | [5]; [16] -18% | [5]; at 11.0 µM 13% | [5]; at 33.0 µM 54% | [5]; [17] 66% | [5]; at 50.0 µM 55.5% | [6]; at 1.2 µM -7% | [6]; at 3.7 µM -6% | [6]; at 11.0 µM -1% | [7]; [16] -1% | [7]; at 50.0 µM 63.7% | [8]; at 1.2 µM -10% | [8]; at 3.7 µM -7% | [8]; at 11.0 µM 27% | [9]; [16] 20% | [9]; at 50.0 µM 67.4% | [10]; at 1.2 µM 1% | [10]; at 3.7 µM 1% | [10]; [16] -12% | [10]; at 11.0 µM 11% | [10]; at 50.0 µM 63.3% | [11]; at 1.2 µM -4% | [11]; at 3.7 µM -4% | [11]; at 11.0 µM 0% | [12]; at 1.2 µM -3% | [12]; at 3.7 µM 0% | [12]; at 11.0 µM 11% | [13]; at 1.2 µM 1% | [13]; at 3.7 µM 4% | [13]; at 11.0 µM 18% | [14]; [16] 57% | [15]; at 1.2 µM -3% | [15]; at 3.7 µM 1% | [15]; at 11.0 µM 29%
